According to PubChem BioAssay:
Calls of active or inactive are those of the source.

Assays:
[1] = binders of probe aFSTL3 on microarray, primary screen, stem cell growth factor project, biochemical, small-molecule microarray, fluorescence 635/667 (AID 1064); conditions: higher = more signal;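 also: measures binding of the biotinylated anti-FSTL3 antibody to printed compounds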
[2] = binders from COS7 lysate, DM2A8 probe, primary screen, torsin A project, cell lysate, small-molecule microarray, fluorescence 635/667 (AID 1065); conditions: higher = more signal, COS7 lysate expressing mutant human TOR1A
[3] = binders of probe aFGF2 on microarray, primary screen, stem cell growth factor project, biochemical, small-molecule microarray, fluorescence 635/667 (AID 1067); conditions: higher = more signal;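 also: measures binding of biotinylated aFGF2 protein to printed compounds on slides; z-score merges feature fluorescence and signal-to-noise across triplicate slides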
[4] = binders of probe aFGF10 on microarray, primary screen, stem cell growth factor project, biochemical, small-molecule microarray, fluorescence 635/667 (AID 1071); conditions: higher = more signal;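 also: score merges 667 nm spot intensity and signal to noise from triplicate slides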
[5] = molecular target: Neurogenic locus notch homolog protein 2 (Homo sapiens) (UniProt Q04721); assay: Notch2 binders on small-molecule microarrays, primary screen, biochemical, small-molecule microarray, 635 nm fluorescence, stem cell growth factors (AID 1073); conditions: Notch2 binding, higher = more signal
Chain of Neurogenic locus notch homolog protein 2 (Homo sapiens) (Q04721 whole entry, looked up, canonical isoform): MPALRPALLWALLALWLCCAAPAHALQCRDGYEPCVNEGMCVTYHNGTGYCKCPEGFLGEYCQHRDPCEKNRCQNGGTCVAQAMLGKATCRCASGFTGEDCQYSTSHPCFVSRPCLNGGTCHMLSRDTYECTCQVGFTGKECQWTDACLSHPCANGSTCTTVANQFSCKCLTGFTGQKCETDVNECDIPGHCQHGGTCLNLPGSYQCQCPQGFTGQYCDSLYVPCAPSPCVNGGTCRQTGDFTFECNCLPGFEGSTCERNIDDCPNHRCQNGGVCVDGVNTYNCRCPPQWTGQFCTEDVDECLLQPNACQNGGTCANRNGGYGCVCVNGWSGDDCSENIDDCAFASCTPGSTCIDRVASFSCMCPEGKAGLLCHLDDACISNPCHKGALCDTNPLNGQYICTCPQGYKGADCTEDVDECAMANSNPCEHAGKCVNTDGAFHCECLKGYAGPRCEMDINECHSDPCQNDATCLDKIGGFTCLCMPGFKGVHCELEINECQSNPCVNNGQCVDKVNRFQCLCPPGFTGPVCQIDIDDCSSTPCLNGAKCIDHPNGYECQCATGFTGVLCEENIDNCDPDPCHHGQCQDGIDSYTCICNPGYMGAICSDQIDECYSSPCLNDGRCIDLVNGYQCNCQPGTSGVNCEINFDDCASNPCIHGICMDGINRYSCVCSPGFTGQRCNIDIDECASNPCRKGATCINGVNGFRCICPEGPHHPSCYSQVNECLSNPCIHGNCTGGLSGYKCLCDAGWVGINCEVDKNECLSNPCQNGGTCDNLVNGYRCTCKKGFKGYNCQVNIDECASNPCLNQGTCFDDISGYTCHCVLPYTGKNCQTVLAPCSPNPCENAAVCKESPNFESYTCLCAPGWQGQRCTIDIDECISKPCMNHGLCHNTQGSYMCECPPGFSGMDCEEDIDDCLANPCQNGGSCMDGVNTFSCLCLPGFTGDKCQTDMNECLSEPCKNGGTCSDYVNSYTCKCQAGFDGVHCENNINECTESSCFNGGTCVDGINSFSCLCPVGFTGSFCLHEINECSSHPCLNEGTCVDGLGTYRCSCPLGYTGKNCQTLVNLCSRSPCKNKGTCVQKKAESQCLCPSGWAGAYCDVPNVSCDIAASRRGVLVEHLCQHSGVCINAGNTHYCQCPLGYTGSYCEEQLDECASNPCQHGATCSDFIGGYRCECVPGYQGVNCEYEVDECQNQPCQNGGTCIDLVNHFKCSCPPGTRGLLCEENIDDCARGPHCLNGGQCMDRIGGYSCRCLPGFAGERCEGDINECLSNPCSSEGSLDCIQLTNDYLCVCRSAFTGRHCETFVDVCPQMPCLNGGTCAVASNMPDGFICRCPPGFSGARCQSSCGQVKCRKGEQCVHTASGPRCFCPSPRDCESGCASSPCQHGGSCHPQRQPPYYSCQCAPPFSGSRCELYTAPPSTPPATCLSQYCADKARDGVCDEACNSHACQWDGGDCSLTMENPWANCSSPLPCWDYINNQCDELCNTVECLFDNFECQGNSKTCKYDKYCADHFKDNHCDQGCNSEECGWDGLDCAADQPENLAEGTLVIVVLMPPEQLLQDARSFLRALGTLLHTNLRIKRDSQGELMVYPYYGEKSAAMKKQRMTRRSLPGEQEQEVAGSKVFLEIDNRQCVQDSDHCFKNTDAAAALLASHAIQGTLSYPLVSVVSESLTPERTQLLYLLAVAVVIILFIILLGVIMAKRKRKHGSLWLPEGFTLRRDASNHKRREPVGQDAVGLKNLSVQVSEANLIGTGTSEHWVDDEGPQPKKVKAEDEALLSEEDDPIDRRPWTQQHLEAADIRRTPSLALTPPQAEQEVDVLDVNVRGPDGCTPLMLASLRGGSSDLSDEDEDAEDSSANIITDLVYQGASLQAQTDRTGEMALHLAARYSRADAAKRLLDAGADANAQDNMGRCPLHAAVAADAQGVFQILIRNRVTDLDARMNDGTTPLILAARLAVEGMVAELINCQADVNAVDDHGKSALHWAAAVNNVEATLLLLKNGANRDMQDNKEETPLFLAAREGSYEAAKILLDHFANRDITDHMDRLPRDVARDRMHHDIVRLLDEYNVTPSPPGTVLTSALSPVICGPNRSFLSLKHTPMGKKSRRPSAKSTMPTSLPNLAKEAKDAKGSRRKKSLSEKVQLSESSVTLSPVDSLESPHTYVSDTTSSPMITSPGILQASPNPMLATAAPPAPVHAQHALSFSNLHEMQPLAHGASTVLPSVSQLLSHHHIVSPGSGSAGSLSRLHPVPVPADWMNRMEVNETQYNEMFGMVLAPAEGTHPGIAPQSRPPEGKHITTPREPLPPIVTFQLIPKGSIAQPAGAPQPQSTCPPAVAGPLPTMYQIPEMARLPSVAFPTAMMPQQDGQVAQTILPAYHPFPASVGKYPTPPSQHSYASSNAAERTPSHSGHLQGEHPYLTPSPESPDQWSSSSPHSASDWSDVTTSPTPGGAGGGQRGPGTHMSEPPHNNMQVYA

[6] = molecular target: Pro-neuregulin-1, membrane-bound isoform (Homo sapiens) (UniProt Q02297); assay: NRG1 binders on small-molecule microarrays, primary screen, psychiatric disease protein project, biochemical, small-molecule microarray, fluorescence 635/667 (AID 1075); conditions: NRG1 binding, 635 nm fluorescence, higher = more signal;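 also: score combines 667 nm spot fluorescence with signal to noise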
Chain of Pro-neuregulin-1, membrane-bound isoform (Homo sapiens) (Q02297 whole entry, looked up, the tested form may be a part, canonical isoform): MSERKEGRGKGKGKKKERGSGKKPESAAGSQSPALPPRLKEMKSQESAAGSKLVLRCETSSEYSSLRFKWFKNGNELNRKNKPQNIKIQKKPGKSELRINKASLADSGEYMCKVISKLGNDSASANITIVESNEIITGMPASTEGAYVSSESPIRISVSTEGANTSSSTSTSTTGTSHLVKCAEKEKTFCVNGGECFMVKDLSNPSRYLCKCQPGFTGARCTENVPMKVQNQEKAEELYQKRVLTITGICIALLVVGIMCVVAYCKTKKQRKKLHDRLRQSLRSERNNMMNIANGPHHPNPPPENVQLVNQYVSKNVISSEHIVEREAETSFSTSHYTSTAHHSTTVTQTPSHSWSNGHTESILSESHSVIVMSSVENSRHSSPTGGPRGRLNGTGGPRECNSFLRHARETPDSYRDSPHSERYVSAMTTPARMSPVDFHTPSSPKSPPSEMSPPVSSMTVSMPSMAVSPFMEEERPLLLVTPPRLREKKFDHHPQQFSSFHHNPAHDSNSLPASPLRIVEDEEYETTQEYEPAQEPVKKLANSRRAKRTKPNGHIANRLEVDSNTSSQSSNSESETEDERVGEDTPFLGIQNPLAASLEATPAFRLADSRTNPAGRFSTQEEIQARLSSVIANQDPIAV

[7] = system: Neuregulin-1 EGF-like domain; assay: binders of neuregulin-1 EGF-like domain, primary screen, biochemical, small-molecule microarray, 635 nm fluorescence (AID 1081); conditions: small-molecule microarray binding, higher = more signal;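 also: binding of the protein to compounds printed on small-molecule microarray slides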
[8] = FRG1 promoter luciferase signal modulators, primary screen, FRG1 inhibition for FSHD, cell-based, C2C12 myotubes, firefly/Renilla luciferase, luminescence (AID 1084); conditions: higher = more signal, called active from +8 up or from −8 down
[9] = binders of probe aFST on microarray, primary screen, stem cell growth factor project, biochemical, small-molecule microarray, fluorescence 635/667 (AID 1086); conditions: higher = more signal;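 also: score merges 667 nm fluorescence with signal-to-noise of each printed compound spot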
[10] = binders of probe aHhip on microarray, primary screen, stem cell growth factor project, biochemical, small-molecule microarray, fluorescence 635/667 (AID 1087); conditions: higher = more signal;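 also: score merges spot fluorescence at 667nm with spot signal to noise ratio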

Row | SMILES | composite z-score [1] | composite z-score [2] | composite z-score [3] | composite z-score [4] | composite z-score [5] | composite z-score [6] | composite z-score [7] | z-score [8] | composite z-score [9] | composite z-score [10]
1 | COCC(=C=CC[C@@H](O)c1ccc(CO)o1)CCO | -0.403 | -0.196 | -0.188 | 0.502 | -0.235 | 0.178 | -0.149 | -1.71 (inactive) | -0.0032 | 0.011
2 | Cc1ccccc1C(O)C1C=CC2C(=O)N(C)C(=O)C2N1N1CCCCC1 (stereo not given) | 0.363 | 0.831 | 0.108 | 1.13 | 1.54 | 1.42 | 1.38 | 0.703 (inactive) | 0.927 | -0.0296
3 | O=C1O[C@@H](c2ccccc2)[C@@H](c2ccccc2)N2[C@@H](c3ccc(OCCO)cc3)[C@]3(C(=O)Nc4ccccc43)[C@@H](C(=O)Nc3nc4ccccc4s3)[C@H]12 | 0.509 | 0.58 | 0.0732 | 0.962 | 1.49 | 1.45 | 1.3 | -3.08 (inactive) | 1.01 | 0.629
4 | [N-]=[N+]=NCc1ccccc1[C@H]1OC(c2ccc(OCCCO)cc2)=N[C@@]1(CCS(=O)(=O)c1ccccc1)C(=O)N1CCOCC1 | 0.476 | 0.525 | 0.221 | 1.03 | 1.63 | 2.18 | 1.16 | 0.51 (inactive) | 1.86 | -0.0391
5 | O=C1OCCC=C[C@H]2OC34C=CCN(c5ccc6ccccc6c5)C(=O)[C@H]3N(CCCCCO)C(=O)[C@@H]4C12 (stereo not given in full) | 1.05 | 2.06 | -0.116 | 0.0074 | -0.377 | 2.17 | 1.57 | -0.517 (inactive) | -0.188 | 0.0176
6 | CCOC(=O)C1=C[C@@H](CC)N(S(=O)(=O)c2ccc(C)cc2)[C@H]1c1ccccc1 | 0.119 | -0.872 | 0.0603 | 0.572 | 1.61 | 1.1 | 0.919 | -1.74 (inactive) | 0.962 | 0.0373
7 | CCOC(=O)C[C@H]1[C@H](OC(=O)c2ccccc2-c2ccccc2)[C@@H](NC(=O)Cc2ccc(OC)cc2)c2cc(OCCCO)ccc2N1C(=O)c1ccccc1 | -0.0656 | 0.629 | -0.0942 | 0.321 | 0.125 | -0.299 | -0.537 | -0.735 (inactive) | 0.369 | -0.0645
8 | COc1ccc([Si](C)(C)[C@@H]2[C@@H](CCn3cc([C@H](O)c4ccccc4)nn3)O[C@]3(C(=O)N(Cc4cccc(N5CCOC5=O)c4)c4ccccc43)[C@H]2C)cc1 | 0.752 | -0.268 | -0.152 | -0.368 | -1.11 | 0.0895 | -0.0072 | 1.34 (inactive) | -0.64 | -0.236
9 | C#CCN(C(/C=C/c1ccccc1)CO)C(C(=O)O)c1ccccc1 (stereo not given) | -0.27 | -0.769 | -0.159 | 0.263 | 0.0504 | -0.165 | -0.435 | 1.2 (inactive) | -0.652 | -0.284
10 | O=C1O[C@H](c2ccccc2)[C@H](c2ccccc2)N2[C@H]1[C@@H](C(=O)O)[C@]1(C(=O)Nc3ccc(C#CC4=CCCCC4)cc31)[C@H]2c1ccc(OCCO)cc1 | -0.0152 | 0.651 | -0.0438 | 1.09 | 1.44 | 1.77 | 1.34 | 0.448 (inactive) | 1.03 | -0.0672
11 | CCCCCCc1nc(CCCc2cc3c(c(CCCCCC)n2)[Si](C(C)C)(C(C)C)OC3)cc2c1[Si](C(C)C)(C(C)C)OC2 | -0.0039 | 0.0271 | -0.149 | -0.408 | -0.955 | -0.247 | -0.774 | 0.521 (inactive) | -0.344 | 0.0274
12 | COC(=O)c1ccc(C23CC2(C(NP(=O)(c2ccccc2)c2ccccc2)c2ccccc2)C3)cc1 (stereo not given) | 0.741 | 0.275 | -0.0009 | 0.0592 | 1.73 | 2.26 | 1.17 | -4.52 (inactive) | 1.73 | 0.0596
13 | CO[C@H]1O[C@H](CO)[C@@H](OC(=O)Nc2ccc(Oc3ccccc3)cc2)[C@H](OC(=O)Nc2ccccc2)[C@H]1OC(=O)Nc1ccccc1 | 0.096 | 0.95 | 0.0732 | 1.16 | 1.48 | 1.3 | 1.39 | 0.119 (inactive) | 0.446 | -0.0346
14 | CCOC(=O)C[C@H]1[C@H](OC(=O)Cc2ccc3c(c2)OCO3)[C@@H](NC(=O)c2ccc(-c3ccccc3)cc2)c2cc(OCCCO)ccc2N1C(=O)c1ccccc1 | -0.386 | -0.0093 | -0.0144 | 0.585 | 0.537 | 0.371 | 0.797 | -3.42 (inactive) | 0.239 | -0.374
15 | CC1CC/C=C\[C@H]2OC34C=CCN(Cc5ccccc5)C(=O)[C@H]3N(CCCCCO)C(=O)[C@@H]4C2C(=O)O1 (stereo not given in full) | 0.158 | -0.467 | -0.149 | 0.155 | -0.864 | -0.68 | 1.5 | 0.367 (inactive) | -0.677 | -0.312
16 | CC(C)NC(=O)[C@@H]1c2ccccc2C(=O)N(Cc2ccccc2)[C@H]1c1ccc(CO)cc1 | 0.726 | 0.0445 | 0.0411 | 0.365 | -1.1 | 1.06 | 1.36 | -1.1 (inactive) | -0.194 | -0.191
17 | NC(=O)NCC#Cc1ccc2c(c1)[C@]1(C(=O)N2)[C@H](C(=O)N2CCCCCCC2)[C@H]2C(=O)O[C@H](c3ccccc3)[C@H](c3ccccc3)N2[C@@H]1c1ccc(OCCO)cc1 | 3.14 | 0.756 | 0.326 | 0.904 | 0.481 | 0.463 | 0.292 | 0.832 (inactive) | 3.05 | 3.7

Row | SMILES | composite z-score [1] | composite z-score [2] | composite z-score [3] | composite z-score [4] | composite z-score [5] | composite z-score [6] | composite z-score [7] | z-score [8] | composite z-score [9] | composite z-score [10]
18 | CN(C)CCCNC(=O)[C@@]1(Cc2ccccc2I)c2ccccc2C(=O)N(Cc2ccccc2C(F)(F)F)[C@H]1c1ccc(CO)cc1 | 0.459 | -1.14 | -0.22 | -0.935 | -0.936 | 1.74 | 1.23 | -1.1 (inactive) | -0.309 | -0.0645
19 | CCCCCN1CC=CC23O[C@@H]4C=CCOC(=O)[C@@H]4[C@H]2C(=O)N(CCCO)[C@@H]3C1=O (stereo not given in full) | -0.295 | 0.777 | -0.195 | -0.549 | -0.661 | 2.05 | 1.27 | -0.482 (inactive) | -0.643 | -0.236
20 | COC(=O)C1=CC(CCCO)=CC(C2CC2)N(Cc2sc3ccccc3c2Cl)C=C1C(=O)OC (stereo not given) | -0.0356 | 0.43 | 0.0216 | 0.889 | 1.44 | 1.98 | 1.08 | -1.73 (inactive) | 1.1 | -0.266
21 | CC(C)(C)OC(=O)CC[C@@]1(C(=O)NCCN2CCOCC2)N=C(c2ccc(OCCCO)cc2)O[C@@H]1c1ccccc1 | 1.11 | 1.4 | 0.0189 | 0.262 | 1.28 | 1.75 | 1.2 | 0.951 (inactive) | 0.972 | 0.167
22 | O=C(O)[C@@]1(Cc2ccccc2)N=C(c2ccc(OCCCO)cc2)O[C@H]1c1ccccc1 | 0.447 | -0.647 | -0.0819 | 0.0083 | -0.738 | 1.91 | 0.923 | -3.29 (inactive) | 0.88 | -0.126
23 | COCCOC(=O)N1C(=O)[C@@]2(c3cc(C#CCC(C(=O)OC)C(=O)OC)ccc31)[C@H](C(=O)N1CCN(c3ncccn3)CC1)[C@H]1C(=O)O[C@H](c3ccccc3)[C@H](c3ccccc3)N1[C@@H]2c1ccc(OCCO)cc1 | -0.462 | 0.185 | -0.0293 | 0.0875 | 0.213 | 0.386 | 1.06 | -0.644 (inactive) | 0.0723 | -0.0088
24 | COC(=O)[C@@]1(Cc2ccc(OC)cc2)[C@H]2c3cc(C(=O)N(C)C)n(Cc4c(OC)[nH]cc(C)c4=O)c3C[C@H]2CN1C(=O)c1ccccc1 | 0.522 | 0.0954 | -0.102 | 0.289 | 1.49 | 1.92 | 1.08 | -1.04 (inactive) | 0.927 | -0.444
25 | CN1C(=O)C2C=CC(C(O)c3ccccn3)N(Nc3ccccc3)C2C1=O (stereo not given) | -0.0437 | 1.11 | -0.0985 | 0.479 | 0.766 | 0.838 | 0.684 | 0.595 (inactive) | 0.113 | 0.176
26 | CN(C)C(=O)[C@]1(CCC(=O)OC(C)(C)C)N=C(c2ccc(OCCCO)cc2)O[C@@H]1c1ccccc1N=[N+]=[N-] | 0.542 | 1.78 | 0.147 | 1.2 | 1.36 | 2.01 | 1.45 | 3.22 (inactive) | 1.43 | -0.0867
27 | O=C1OCC=C[C@H]2OC34C=CCN(c5ccc6ccccc6c5)C(=O)[C@H]3N(CCCO)C(=O)[C@@H]4[C@@H]12 (stereo not given in full) | 0.714 | -2.17 | -0.102 | -0.657 | -0.894 | -0.0772 | 1.59 | 0.389 (inactive) | -0.234 | 0.0515
28 | CC(C)C(=C=CC[C@H](O)c1ccccc1OCCO)C[C@H](O)c1ccccn1 | -0.102 | 1.51 | -0.125 | 0.486 | 0.695 | 1.66 | 1.36 | -1.68 (inactive) | 0.164 | -0.201
29 | [N-]=[N+]=Nc1ccccc1C[C@]1(C(=O)NCCN2CCOCC2)N=C(c2ccc(OCCCO)cc2)O[C@H]1c1ccccc1 | -0.283 | 0.309 | -0.085 | 0.271 | 1.05 | 1.07 | 1.25 | -0.897 (inactive) | 0.892 | 0.0373
30 | Cc1ccc([C@H]2[C@H](C(=O)O)[C@H](Sc3ccccc3)[C@@H](C(C)C)N2S(=O)(=O)c2ccc(C)cc2)cc1 | -0.182 | -0.126 | 0.167 | 0.307 | 1.49 | 1.78 | 0.945 | -2.58 (inactive) | 1.31 | -0.226
31 | CN(C)CCCCNC(=O)[C@H]1C[C@H]2C(=O)N[C@@H](Cc3ccccc3)C(=O)N2[C@H]1c1ccc(O)cc1 | -0.289 | 0.703 | -0.0805 | 0.934 | 1.37 | 1.65 | 1.22 | 1.85 (inactive) | 0.748 | 0.107
32 | COc1ccc(CCNC(=O)[C@@H]2c3ccccc3C(=O)N(Cc3ccc(OC(F)(F)F)cc3)[C@H]2c2ccc(CO)cc2)cc1 | 0.111 | 0.321 | -0.0937 | 0.252 | 0.0125 | 0.75 | 0.882 | -2.61 (inactive) | 0.322 | -0.0672
33 | CCCNC(=O)[C@@H]1c2ccccc2C(=O)N(Cc2ccccc2)[C@H]1c1ccc(CO)cc1 | 0.0651 | -0.427 | -0.0861 | -0.533 | -0.195 | 1.09 | 1.11 | -1.14 (inactive) | -0.115 | 0.132
